An excerpt weighted towards active compounds, which were near 3.4% of everything screened.
ADAM17 inh: inhibits human ADAM17; 370,000 tested, 0.83% active; inhibition, % at 6.95 µM; recombinant ADAM17, EDANS/DABCYL FRET peptide cleavage; AID 720648; P78536;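 active = inhibition above the mean of compounds lying between control limits plus 3 SD, set per campaign, cut at about 8.5% in these data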;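 also: 0% = DMSO-only wells as the low control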
PLC-beta3 inh: PLC-beta3 (human) inhibition, primary screen; Q01970; Purified PLC-beta3, fluorogenic substrate, fluorescence; inhibition, % at 12.2 µM; 370,000 tested, 0.18% active; AID 720704; in the data active = inhibition above about 11%;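 also: 0% = median of compound wells on plate and 100% = full blocker control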
proKLK7 act: proKLK7 (human) activation, primary screen; P49862; activation, % at 7 µM; purified proKLK7, EDANS-DABCYL substrate fluorescence; 100% is mature enzyme control, 0% vehicle; 370,000 tested, 0.9% active;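 active = activation above the mean of all tested compounds plus 3 SD, computed per campaign excluding outliers beyond control limits, cut at about 13% in these data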
PLC-gamma1 inh: blocks human PLC-gamma1 enzyme activity. P19174. purified PLC-gamma1, fluorogenic substrate, fluorescence. inhibition, % at 12.2 µM. 370,000 tested, 0.84% active
HGIII-sPLA2 inh: Blocks human group III sPLA2 activity | inhibition, % at 12.2 µM | QFRET BODIPY PC-A2 liposome hydrolysis, fluorescence | Q9NZ20 | 370,000 tested, 0.56% active;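 active = inhibition above mean plus 3 SD of compounds lying within the high and low control bounds, cut at about 19% in these data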;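 also: 0% = median of test compound wells and 100% = no enzyme DMSO wells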
Target sequence (Q9NZ20 whole entry, looked up): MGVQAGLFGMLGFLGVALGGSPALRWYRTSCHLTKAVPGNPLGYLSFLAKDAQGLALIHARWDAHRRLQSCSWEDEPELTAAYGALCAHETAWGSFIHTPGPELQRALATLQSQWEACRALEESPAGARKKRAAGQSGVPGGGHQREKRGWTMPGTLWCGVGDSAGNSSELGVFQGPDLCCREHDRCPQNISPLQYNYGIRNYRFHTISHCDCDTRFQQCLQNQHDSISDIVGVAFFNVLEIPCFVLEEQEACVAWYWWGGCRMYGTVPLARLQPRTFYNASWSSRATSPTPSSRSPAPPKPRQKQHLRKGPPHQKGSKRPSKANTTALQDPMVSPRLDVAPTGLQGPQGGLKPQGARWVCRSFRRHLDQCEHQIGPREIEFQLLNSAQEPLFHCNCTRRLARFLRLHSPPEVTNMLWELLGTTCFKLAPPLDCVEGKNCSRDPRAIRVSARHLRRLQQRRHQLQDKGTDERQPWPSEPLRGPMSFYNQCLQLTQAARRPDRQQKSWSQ
ADAM10 inh: inhibits human ADAM10; inhibition, % at 7 µM; AID 720582; O14672; recombinant ADAM10, EDANS/DABCYL FRET peptide cleavage, 3 h; 370,000 tested, 0.62% active;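 active = inhibition above a per-campaign cutoff equal to the mean of compounds falling between control-based bounds plus 3 SD, cut at about 20% in these data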;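 also: 0% = DMSO wells while the 100% control is not disclosed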
PLCgamma1 ctr: PLC-gamma1 inhibition, counter-screen for PLC-beta3 hits; shares compounds with PLC-gamma1 inh; purified PLC-gamma1, fluorogenic substrate, fluorescence; inhibition, % at 12.3 µM; 3,300 tested, 3.1% active
PLCbeta3 conf: confirmation of human PLC-beta3 inhibitors | AID 743261 | 3,300 tested, 1% active | purified PLC-beta3, fluorogenic substrate fluorescence | shares compounds with PLC-gamma1 inh | inhibition, % at 12.3 µM; in the data active = inhibition above about 11%
Numbers without * were called inactive; ! = a repeat was not active. Rule as the data show it, unless noted: active = inhibition above about 9.5%; inactive = the rest.

How did COC(=O)C1=CN(c2ccc(Oc3ccccc3)cc2)C(N)=C(C#N)C1c1cccc(OC)c1OC (centres undefined) do in these assays?
ADAM17 inh: -6; PLC-beta3 inh: -16; proKLK7 act: -1; PLC-gamma1 inh: -7; HGIII-sPLA2 inh: 11; ADAM10 inh: -17

How did CN(Cc1ccccc1)C(=O)COC(=O)COc1ccc(C#N)cc1 do in these assays?
ADAM17 inh: 8; PLC-beta3 inh: 0; proKLK7 act: 0; PLC-gamma1 inh: 9.8*; HGIII-sPLA2 inh: -2; ADAM10 inh: -1; PLCgamma1 ctr: -4; PLCbeta3 conf: 1

How did CCCc1n[nH]c2c1C(=O)CC(C)(C)C2 do in these assays?
ADAM17 inh: 3; PLC-beta3 inh: 8; proKLK7 act: 0; PLC-gamma1 inh: 11*; HGIII-sPLA2 inh: 6; ADAM10 inh: 8; PLCgamma1 ctr: -3; PLCbeta3 conf: -1

Results for O=C1N2CCSC2=NC1(NS(=O)(=O)c1ccccc1)C(F)(F)F (centres undefined) ?
ADAM17 inh: 4; PLC-beta3 inh: 5; proKLK7 act: -1; PLC-gamma1 inh: 10*; HGIII-sPLA2 inh: 6; ADAM10 inh: 6; PLCgamma1 ctr: 2; PLCbeta3 conf: 2

Results for C=C(C)[C@@H]1CC=C(CN2CCN(Cc3ccccc3)CC2)CC1 ?
ADAM17 inh: -5; PLC-beta3 inh: -1; proKLK7 act: 0; PLC-gamma1 inh: 6; HGIII-sPLA2 inh: -2; ADAM10 inh: 14

What do the screens show for `Cc1ccc(-n2c(C)nn(Cc3ccc([N+](=O)[O-])cc3)c2=O)cc1`?
ADAM17 inh: -2; PLC-beta3 inh: -2; proKLK7 act: 0; PLC-gamma1 inh: 1; HGIII-sPLA2 inh: -2; ADAM10 inh: -2

How did CN(C)CCNc1ccc2nnn3c4ccc(O)cc4c(=O)c1c23 do in these assays?
ADAM17 inh: -7; PLC-beta3 inh: -18; proKLK7 act: 1; PLC-gamma1 inh: -14; HGIII-sPLA2 inh: -4; ADAM10 inh: -38

What do the screens show for `CCOC(=O)C1C(=O)C=C(c2ccc([N+](=O)[O-])cc2)CC1c1ccccc1` (centres undefined)?
ADAM17 inh: 0; PLC-beta3 inh: -9; proKLK7 act: 1; PLC-gamma1 inh: -8; HGIII-sPLA2 inh: -4; ADAM10 inh: 7

What do the screens show for `COc1ccc(S(C)(=O)=O)cc1S(C)(=O)=O`?
ADAM17 inh: 4; PLC-beta3 inh: 8; proKLK7 act: 0; PLC-gamma1 inh: 9.5*; HGIII-sPLA2 inh: 14; ADAM10 inh: -2; PLCgamma1 ctr: -5; PLCbeta3 conf: -2

What do the screens show for `Cc1ccc(NC(=S)N/C(=N/S(=O)(=O)c2ccccc2)c2ccccc2)cc1`?
ADAM17 inh: -1; PLC-beta3 inh: -2; proKLK7 act: -1; PLC-gamma1 inh: 16*!; HGIII-sPLA2 inh: 4; ADAM10 inh: -4; PLCgamma1 ctr: -4; PLCbeta3 conf: -1

How did CCOc1ncccc1C(=O)NNC(=O)c1cccc(S(=O)(=O)N2CCOCC2)c1 do in these assays?
ADAM17 inh: 1; PLC-beta3 inh: -3; proKLK7 act: 1; PLC-gamma1 inh: -1; HGIII-sPLA2 inh: 5; ADAM10 inh: -12

What do the screens show for `Cn1cc(C(=O)c2ccc(Cl)cc2Cl)cc1C(=O)N/N=C(\N)COc1ccc(F)cc1`?
ADAM17 inh: 2; PLC-beta3 inh: 3; proKLK7 act: -1; PLC-gamma1 inh: 0; HGIII-sPLA2 inh: -1; ADAM10 inh: 4

What do the screens show for `O=S(=O)(NC(=NCc1ccccc1)c1ccccc1)c1ccccc1`?
ADAM17 inh: -1; PLC-beta3 inh: -46; proKLK7 act: 0; PLC-gamma1 inh: -1; HGIII-sPLA2 inh: -1; ADAM10 inh: 7

What do the screens show for `O=C(NNC(=O)c1cccc2ccccc12)c1ccc(F)cc1`?
ADAM17 inh: 6; PLC-beta3 inh: 17*; proKLK7 act: 0; PLC-gamma1 inh: 4; HGIII-sPLA2 inh: 3; ADAM10 inh: 6; PLCgamma1 ctr: 5; PLCbeta3 conf: 3

What do the screens show for `C[C@@H]1CN([C@@H](C)CO)C(=O)c2cccc(NC(=O)Nc3cccc4ccccc34)c2O[C@H]1CN(C)S(=O)(=O)c1ccc2c(c1)OCCO2`?
ADAM17 inh: -9; PLC-beta3 inh: -17; PLC-gamma1 inh: -18; HGIII-sPLA2 inh: -23; ADAM10 inh: -24

Results for O=C1OCCN1C(=O)[C@H]1[C@H](c2ccc(F)cc2)C(c2ccccc2)=NN1c1ccccc1 ?
ADAM17 inh: -57; PLC-beta3 inh: -368; proKLK7 act: -67; PLC-gamma1 inh: -262; HGIII-sPLA2 inh: -18; ADAM10 inh: -216

How did O=C(/C=C/Nc1ccc(F)cc1F)c1ccc(Br)cc1 do in these assays?
ADAM17 inh: 1; PLC-beta3 inh: 1; proKLK7 act: 0; PLC-gamma1 inh: 12*; HGIII-sPLA2 inh: -5; ADAM10 inh: 2; PLCgamma1 ctr: -67; PLCbeta3 conf: -60

How did O=C(C[C@@H]1C/C=C\C[C@H](Cc2ccc(F)cc2)C(=O)OC[C@H]2CCCN2C1=O)NCCO do in these assays?
ADAM17 inh: 3; PLC-beta3 inh: 3; proKLK7 act: 1; PLC-gamma1 inh: 10*; HGIII-sPLA2 inh: 1; ADAM10 inh: 5; PLCgamma1 ctr: -8; PLCbeta3 conf: -2

Results for CCn1cc(C(=O)N2CCc3ccccc32)c(=O)c2cc(S(=O)(=O)N(C)C3CCCCC3)ccc21 ?
ADAM17 inh: 7; PLC-beta3 inh: 5; proKLK7 act: 0; PLC-gamma1 inh: 10*; HGIII-sPLA2 inh: -7; ADAM10 inh: 12; PLCgamma1 ctr: -3; PLCbeta3 conf: -4

How did C/C(=N\Nc1nc(-c2cc(C)ccc2C)cs1)c1cc2ccccc2oc1=O do in these assays?
ADAM17 inh: 3; PLC-beta3 inh: 4; proKLK7 act: -1; PLC-gamma1 inh: 10*; HGIII-sPLA2 inh: -4; ADAM10 inh: -6; PLCgamma1 ctr: -19; PLCbeta3 conf: -20

Results for Cc1ccc(NC(=O)CSc2ccccc2)cc1S(=O)(=O)N1CCOCC1 ?
ADAM17 inh: 3; PLC-beta3 inh: -2; proKLK7 act: 1; PLC-gamma1 inh: 12*; HGIII-sPLA2 inh: -12; ADAM10 inh: 12; PLCgamma1 ctr: -32; PLCbeta3 conf: -3

How did Cc1onc(-c2ccccc2)c1CNS(=O)(=O)c1ccccc1 do in these assays?
ADAM17 inh: 0; PLC-beta3 inh: -4; proKLK7 act: 0; PLC-gamma1 inh: 2; HGIII-sPLA2 inh: -4; ADAM10 inh: -3

What do the screens show for `CSc1cnn(CCC#N)c(=O)n1`?
ADAM17 inh: 0; PLC-beta3 inh: 4; proKLK7 act: 0; PLC-gamma1 inh: 12*; HGIII-sPLA2 inh: 17; ADAM10 inh: -17; PLCgamma1 ctr: -6; PLCbeta3 conf: 0

Screens from PubChem.
